Here are results for 8 compounds from PubChem BioAssay (NCATS).

The nature of experiment [1]: Quantitative High-Throughput drug screen in 47 multiple myeloma cell lines against the NCATS MIPE library collection: SKMM1_PLB cell viability assay (AID 1919863). Note: nearly all actives have a fitted effect of over 35% in size. Note: potency is the fitted concentration of half-maximal effect. Particulars: SKMM1 myeloma viability, CellTiter-Glo ATP, 48 h; viability: stronger effect = lower value. In short, it runs like this:
(§1)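 Readout: median RLU from CellTiter-Glo after 5 min at room temperature. Preceding step was 48 h drug treatment of 500 cells/well at 37 °C, 5% CO2, with DMSO-only and media-only control wells.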
On the technique in general: Cellular ATP, detected with luciferase, serves as a proxy for viable cell number.

A short description of experiment [2]: Quantitative High-Throughput drug screen in 47 multiple myeloma cell lines against the NCATS MIPE library collection: XG6_PLB cell viability assay (AID 1919865). Note: nearly all actives have a fitted effect of over 40% in size. Note: potency is the fitted concentration of half-maximal effect. In short, it runs like this:
as §1

Experiment [3] can be described thus: Quantitative High-Throughput drug screen in 47 multiple myeloma cell lines against the NCATS MIPE library collection: PCM6_Riken cell viability assay (AID 1919870). Note: nearly all actives have a fitted effect of over 30% in size. Note: potency is the fitted concentration of half-maximal effect. In short, it runs like this: as §1
Experiment [4] in a line: Quantitative High-Throughput drug screen in 47 multiple myeloma cell lines against the NCATS MIPE library collection: RPMI8226_ATCC cell viability assay (AID 1919871). Note: nearly all actives have a fitted effect of over 30% in size. Note: potency is the fitted concentration of half-maximal effect. In short, it runs like this: as §1
A short description of experiment [5]: Quantitative High-Throughput drug screen in 47 multiple myeloma cell lines against the NCATS MIPE library collection: U266_ATCC cell viability assay (AID 1919864). Note: potency is the fitted concentration of half-maximal effect; nearly all actives have a fitted effect of over 35% in size. In short, it runs like this:
as §1

Experiment [6] is described as follows: Quantitative High-Throughput drug screen in 47 multiple myeloma cell lines against the NCATS MIPE library collection: XG1_PLB cell viability assay (AID 1919866). Note: potency is the fitted concentration of half-maximal effect; nearly all actives have a fitted effect of over 35% in size. In short, it runs like this:
as §1

A short description of experiment [7]: Quantitative High-Throughput drug screen in 47 multiple myeloma cell lines against the NCATS MIPE library collection: VP6_DJ cell viability assay (AID 1919867). Note: nearly all actives have a fitted effect of over 40% in size. Note: potency is the fitted concentration of half-maximal effect. In short, it runs like this: as §1
A short description of experiment [8]: Quantitative High-Throughput drug screen in 47 multiple myeloma cell lines against the NCATS MIPE library collection: UTMC2_PLB cell viability assay (AID 1919868). Note: nearly all actives have a fitted effect of over 55% in size. Note: potency is the fitted concentration of half-maximal effect. As to conditions: CellTiter-Glo ATP luminescence, 48 h; viability (% of DMSO control): at 45.8 µM (top of the series). In short, it runs like this: as §1
Experiment [9] can be described thus: Quantitative High-Throughput drug screen in 47 multiple myeloma cell lines against the NCATS MIPE library collection: PE2_PLB cell viability assay (AID 1919869). Note: nearly all actives have a fitted effect of over 35% in size. Note: potency is the fitted concentration of half-maximal effect. In short, it runs like this:
as §1

A short description of experiment [10]: Quantitative High-Throughput drug screen in 47 multiple myeloma cell lines against the NCATS MIPE library collection: OPM2_DSMZ cell viability assay (AID 1919872). Note: nearly all actives have a fitted effect of over 30% in size. In short, it runs like this:
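Luminescent ATP measurement with CellTiter-Glo gives viability, scaled between DMSO-only wells (100%) and media-only wells (0%). Cells, 500 per well, faced library compounds for 48 hours at 37C.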

SMILES strings stand for the structures. Records with an inconclusive call do not appear. Values without a mark were called inactive. Activity calls are given as the source filed them. Calls come from the whole dose curve; as a rule, active = well fitted cell-killing curve with a large enough effect; inconclusive = small, poorly fitted or top-dose-only effect, or effect the other way; inactive = no such curve, though single readings can be large or run the other way.

For the compound `CCOC(=O)c1c(CSc2ccccc2)n(C)c2cc(Br)c(O)c(CN(C)C)c12`, the Potency is 6.62 µM (active) in [1], 14.8 µM (active) in experiment [2], 16.6 µM (active) in experiment [3] and 11.8 µM (active) in experiment [4].

In the case of `CCNC(=O)c1noc(-c2cc(C(C)C)c(O)cc2O)c1-c1ccc(CN2CCOCC2)cc1`, the Potency in experiment [5] was 0.0332 µM (active); in [2] it was 0.132 µM (active); in [6] it was 0.0743 µM (active); in [7], 0.0372 µM (active); in experiment [8] it was 0.0833 µM (active); in experiment [9], 0.105 µM (active). The Potency in [3] is 0.0526 µM (active).

One may read the viability as a read-out of living cells in per cent, often relative to untreated cells. In the case of `COc1cc(C=CC(=O)O)ccc1O`, the viability in [1] is 124%. Also, the Potency result in [2], in experiment [7], in [3], in experiment [4] and in experiment [10] was “inactive” each time.

Take `CCC(=O)NCC[C@@H]1CCc2ccc3c(c21)CCO3`: the viability in experiment [1] is 137%. Besides, the Potency entry in experiment [7], in [8] and in experiment [9] was “inactive” in each case.

`CN[C@@H]1CN(c2ccc3c(=O)c(C(=O)O)cn(-c4nccs4)c3n2)C[C@@H]1OC`: the Potency in [1] is 7.24 µM (active); in [6], 7.24 µM (active); in [8], 1.29 µM (active); in experiment [9] it was 1.82 µM (active); in experiment [4], 12.9 µM (active).

For the compound `CC(C)(O)CC(=O)NCCn1ccc2ncnc(Nc3ccc(Oc4cccc(C(F)(F)F)c4)c(Cl)c3)c21`, the Potency in experiment [1] is 23.5 µM (active). The Potency entry in experiment [7] is “inactive”.

`C[C@@H]1CCO[C@H]2Cn3cc(C(=O)NCc4ccc(F)cc4F)c(=O)c(O)c3C(=O)N12`: the Potency in experiment [1] and in experiment [6] was 26.4 µM (active) in each case. Besides, in experiment [10], the Potency entry is “inactive”.

With `CNC(=O)[C@H](Cc1ccccc1)NC(=O)[C@H](CC(C)C)[C@H](CSc1cccs1)C(=O)NO`, the viability in [1] was 98.7%. The Potency was 7.43 µM (active) in experiment [2], 16.6 µM (active) in experiment [9] and 13.2 µM (active) in experiment [3].
